Assay outcomes deposited in PubChem BioAssay by National Center for Advancing Translational Sciences (NCATS).
A selection: hits, their analogues and other compounds. The true share with any hit is near 7.6%.
ELG1 DNA repair: qHTS screen for small molecules that inhibit ELG1-dependent DNA repair in human embryonic kidney (HEK293T) cells expressing luciferase-tagged ELG1 | HEK293T ELG1-luciferase reporter, luminescence, 16 h; DNA damage induced by 5-fluorouridine | Potency, µM (doses to about 46.1 µM), for inactives: top-dose activity change, negative = inhibition, hits mostly inhibitors | 330,000 compounds, 2.3% hits | AID 504467, 2011; further: potency means the concentration at half of the fitted maximal effect; on the % scale 0 is the no-effect control and ±100 the full control effect; nearly all actives have a fitted effect of over 55% in size
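DMSO vehicle served as the neutral condition. Each well held 2,000 cells given 5-fluorouridine plus compound; after 16 hr at 37 °C/5% CO2, ONE-Glo was added and luciferase measured 30 min later.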
Giardia kill: Small Molecules that selectively kill Giardia lamblia: qHTS. Giardia lamblia trophozoite viability. activity change, % at 7.66 µM, hits read low. 340,000 compounds, 0.15% hits; in the data active means activity change below about -80%; inconclusive means between about -30% and that limit;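 further: parasites exposed to compound for two days anaerobically before the ATP read; on the % scale 0 is the no-effect control and ±100 the full control effect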
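Killing of trophozoites was scored by loss of ATP luminescence after a 48 hrs anaerobic exposure to compounds at 37 deg C, using 100 cells per well.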
BRCA1 expr act: qHTS Assay to Identify Small Molecule Activators of BRCA1 Expression; AID 624202, 2012; 380,000 compounds, 1.1% hits; MCF7-BRCA1-FFLuc reporter, luminescence, 48 h; response scale: scaled: vehicle 0%, 10 µM genistein 100%; Potency, µM (highest dose often 46.1 µM), for inactives: at the top dose activation, most hits filed as activators; further: potency means the concentration at half of the fitted maximal effect; nearly all actives have a fitted effect of over 80% in size
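MCF7 cells carrying a BRCA1-firefly luciferase reporter (2000 cells/well, phenol-red free MEM) were attached for 2 h at 37 °C, then given compounds for 48 h. Luminescence was read 15 min after luciferase reagent; activity normalized to genistein (10 microM) and DMSO.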
RORgamma inh: qHTS for inhibitors of ROR gamma transcriptional activity; Drosophila S2 Gal4-RORgamma UAS-luciferase reporter, 20 h; Potency, µM (top dose mostly 53.6 µM), for inactives: top-dose activity change, negative = inhibition, usual class: inhibitors; 310,000 compounds, 5.4% hits; further: potency means the concentration at half of the fitted maximal effect; on the % scale 0 is the no-effect control and ±100 the full control effect; nearly all actives have a fitted effect of over 60% in size
Target sequence (P51450 whole entry, looked up, the tested form may be a part): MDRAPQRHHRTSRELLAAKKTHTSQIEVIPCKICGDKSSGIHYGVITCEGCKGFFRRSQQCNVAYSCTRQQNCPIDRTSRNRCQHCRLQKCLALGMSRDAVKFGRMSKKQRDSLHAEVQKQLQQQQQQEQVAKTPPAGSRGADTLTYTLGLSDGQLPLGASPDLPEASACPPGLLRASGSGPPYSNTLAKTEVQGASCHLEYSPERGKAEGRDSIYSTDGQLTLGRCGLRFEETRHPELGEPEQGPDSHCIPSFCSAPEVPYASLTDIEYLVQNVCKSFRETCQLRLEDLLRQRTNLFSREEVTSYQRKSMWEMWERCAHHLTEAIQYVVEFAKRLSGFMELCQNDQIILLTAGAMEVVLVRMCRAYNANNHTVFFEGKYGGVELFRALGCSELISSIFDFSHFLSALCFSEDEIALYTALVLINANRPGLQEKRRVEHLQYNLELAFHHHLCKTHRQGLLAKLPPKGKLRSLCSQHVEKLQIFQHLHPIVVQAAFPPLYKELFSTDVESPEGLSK
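Compounds are pin-transferred onto Drosophila Schneider cells expressing a copper-inducible Gal4–ROR gamma transactivation domain fusion. After 1 hr, copper sulfate is added to 700 uM final; luciferase is read 20 hr later.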
Gal4-VP16 FLuc: VP16 counterscreen qHTS for inhibitors of ROR gamma transcriptional activity. Drosophila S2 Gal4-VP16 UAS-luciferase, luminescence, 20 h. Potency, µM (highest dose often 53.6 µM), inactives show at the highest dose activity, negative = inhibition, usual class: inhibitors. 310,000 compounds, 3.5% hits. AID 2546, 2010;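 further: Gal4-VP16 expression switched on by copper sulfate through the metallothionein promoter; potency means the concentration at half of the fitted maximal effect; on the % scale 0 is the no-effect control and ±100 the full control effect; nearly all actives have a fitted effect of over 50% in size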
p53 reactivation: qHTS assay for re-activators of p53 using a Luc reporter; H1299 p53-A138V BP100-luciferase reporter, luminescence, 24 h; Potency, µM (titrated, usually from 92.2 µM), without a hit: top-dose activity change, positive = activation, actives largely listed as activators; 320,000 compounds, 0.063% hits; AID 504706, 2011; further: potency means the concentration at half of the fitted maximal effect; % of control where 0% means no effect; nearly all actives have a fitted effect of over 45% in size
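p53-null H1299 cells stably carrying temperature-sensitive p53-A138V and a BP100-luciferase reporter were pinned with compounds (4-point, 1:5 series) and held 24 hrs at 37 deg C. Luminescence was read 10 min after detection reagent.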
Starred values were filed as active, the others as inactive; ? = inconclusive; nt = no result shown; [ ] = another dose, or the depositor's remark. Unless noted, the call rests on the fitted dose curve; in most records, active means well fitted curve in the direction sought with a large enough effect; inconclusive means small, poorly fitted or top-dose-only effect, or another doubt; inactive means no such curve, though single readings can be large; an effect the other way counts as inactive or inconclusive.

SMILES | ELG1 DNA repair | Giardia kill | BRCA1 expr act | RORgamma inh | Gal4-VP16 FLuc | p53 reactivation
C=CCn1c(C(c2ccccc2)c2ccccc2)n[nH]c1=S | 13.1% | -11.7 | -13.7% | 7.94µM* | 7.94µM* | -9.0%
C=CCNC(=S)N/N=C/c1cn(-c2ccccc2)nc1-c1ccc(OC)cc1 | 9.0% | 6.2 | -9.7% | 0.708µM* | 1.26µM* | -8.4%
COc1cc(CC(=O)Nc2nc(-c3ccccc3)c(C(C)=O)s2)cc(OC)c1OC | 8.2µM* | -0.9 | -30.7% | 12.6% | -5.5% | -9.3%
COc1cccc(C2CC(c3cccs3)=NN2C(=O)c2ccco2)c1O (configuration not stated) | -8.2% | 10.1 | -18.6% | 5.62µM* | -2.9% | -4.5%
COc1ccccc1COC(=O)N/C=C/c1ccco1 | 4.1% | -17.6 | 75.2% | -4.1% | -4.8% | 2.8%
Cn1nc(C(F)(F)F)c(/C=N/OC(=O)c2ccccc2)c1SCc1ccc(Cl)cc1 | ? | -3.5 | -8.2% | -20.7% | -0.8% | 2.6%
CC1CCN(CC(=O)Nc2ccc(S(=O)(=O)NC3CC3)cc2)CC1 | 1.6% | -21.0 | 1.9% | -7.7% | -2.5% | -1.0%
N#CC(=C(O)COC(=O)Cc1c[nH]c2ccccc12)c1nc2ccccc2[nH]1 | nt | -24.5 | -41.4% | nt | nt | nt
Cc1ccc(C(=O)ONc2ccc(N=NC(=O)c3ccccc3O)cc2)cc1 | ? | 2.5 | 1.3% | 17.1% | 17.8µM* | 9.7%
COc1cc(C(CC(=O)Nc2ccc(Cl)cn2)N2Cc3ccccc3C2=O)cc(OC)c1OC (configuration not stated) | -19.4% | 8.2 | -42.6% | 0.9% | -8.3% | -6.1%
N#CCc1c(C#N)c(N)nc(N2CCN(S(=O)(=O)c3ccccc3)CC2)c1C#N | 9.2µM* | -15.7 | -43.6% | ? | -2.8% | 30.0%
O=C(NCc1ccc2c(c1)OCO2)C1CC(=O)N(c2ccc(O)cc2)C1 (configuration not stated) | 16.1% | -25.3 | 23.0% | -13.4% | 0.5% | 0.1%
CC1CCN(C2(O)C(=O)Nc3ccc([N+](=O)[O-])cc32)CC1 (configuration not stated) | 10.3% | -17.2 | 12.4% | -7.1% | -5.6% | 0.1%
COc1ccccc1NC(=O)N1CCN(c2ccnc3cc(Cl)ccc23)CC1 | 11.6µM* | 16.1 | -21.2% | -9.7% | -20.7% | -6.7%
Cc1cc(C)cc(C(=O)NC(=S)Nc2ccc(Cc3ccncc3)cc2)c1 | ? | -6.6 | -39.2% | 7.94µM* | ? | -3.6%
CC(=O)c1ccc(NC(=O)N2CCc3ccccc3C2)cc1 | ? | -8.4 | 11.2µM* | 6.0% | 11.5% | 11.9%
Cc1ccc(CN(C(=O)Cn2nnc3ccccc32)C(C(=O)NCc2ccco2)c2ccc(C)o2)cc1 (configuration not stated) | 23.1µM* | 0.2 | -40.6% | 22.3% | -15.9% | -2.1%
O=C(c1ccc2c(=O)n(-c3ccccc3)c(=S)[nH]c2c1)N1CCN(c2ccccc2)CC1 | ? | 11.7 | -17.9% | nt | nt | 12.2%
COc1ccccc1/C=C/C(=O)NCC(=O)n1nc(C)cc1C | ? | 3.9 | -12.1% | -3.2% | -3.5% | -2.2%
O=C1Cc2cc(S(=O)(=O)Nc3ccc(N4CCOCC4)cc3)ccc2N1 | 3.9% | -3.6 | -6.9% | nt | nt | 1.4%
CC(C)(C)OC(=O)C1=CC[C@@H](c2ccc(Cl)c(Cl)c2)N(S(=O)(=O)c2ccc(F)cc2)[C@H]1c1cccc(F)c1 | nt | nt | -22.2% | nt | nt | nt
O=Nc1ccc(NOC(=O)c2ccc(Br)cc2)cc1 | 2.8% | nt | nt | 20.2% | 2.2% | 3.0%
CCn1c(SCC(=O)N2CCCC2)nnc1-c1ccc(S(=O)(=O)N2CCCCCC2)cc1 | ? | -8.5 | -18.0% | 26.0% | -5.1% | 0.9%
CCOC(=O)NC(=S)Nc1ccc(C(C)(C)C)cc1 | ? | 16.2 | 0.0% | 2µM* | 10µM* | 1.8%
CCOc1ccc(NC(C(=O)Nc2cccc(C(C)=O)c2)c2ccccc2)cc1 (configuration not stated) | -19.4% | -3.7 | -3.0% | ? | 27.1% | 6.4%
SMILES | ELG1 DNA repair | Giardia kill | BRCA1 expr act | RORgamma inh | Gal4-VP16 FLuc | p53 reactivation
Cc1ccc(SCC(=O)c2c(C)nc3ccccn23)cc1 | ? | 18.9 | 22.3% | -43.7% | -20.8% | -2.1%
CCN1Cc2c(cc(OC)c(OC)c2OC)-c2ccccc2S1(=O)=O | 11.9% | -7.3 | 8.0% | nt | nt | 9.5%
Fc1ccc(CSc2ccc(-c3ccco3)nn2)cc1 | ? | -11.3 | 7.08µM* | 20.0% | ? | ?
OC[C@@H]1[C@@H](c2ccc(F)cc2)C(c2ccccc2)=NN1c1ccccc1 | -0.8% | -2.1 | -5.3% | 26.0% | ? | -0.6%
CN1c2ccccc2-c2nc3ccccc3n2C1c1cccs1 (configuration not stated) | -21.0% | 4.5 | -34.8% | 4.47µM* | -2.8% | -3.4%
CCC[n+]1cn(/C(C(=S)Nc2cccc(Cl)c2C)=C(/[O-])c2ccc(OC)c(OC)c2)c2ccccc21 | ? | 0.7 | -24.9% | 14.1µM* | ? | -4.3%
COc1ccc(-n2nc(C(=O)N3CCN(c4ccc(F)cc4)CC3)c3ccccc3c2=O)c(OC)c1 | 9.2µM* | -10.9 | -21.6% | -14.3% | -2.8% | 17.1%
COc1ccc2cc(/C=N/NC(=O)CN(c3ccccc3)S(=O)(=O)c3ccccc3)c(Cl)nc2c1 | ? | nt | nt | -12.2% | -7.3% | -2.9%
CCOC(=O)[C@H](Cc1ccc(O)cc1)NC(=O)c1ccccc1 | nt | nt | nt | 1.41µM* | ? | nt
Cc1ccc(OC(=O)c2ccc(S(=O)(=O)N(C)C)cc2)c(-n2nc3ccccc3n2)c1 | ? | 1.8 | 12.6µM* | 21.2% | 1.6% | ?
Cn1c(=O)n(CCc2ccccc2)c(=O)c2c1nc1n2CCN1Cc1ccco1 | 20.6µM* | 8.1 | -58.3% | ? | 19.7% | 2.3%
CC(=O)Oc1oc(-c2ccccc2)nc1C=Nc1ccccc1 | 22.8% | -3.1 | -3.1% | ? | ? | -5.7%
CCc1ccc(S(=O)(=O)/N=C2/C=C(Sc3ncn[nH]3)C(=O)c3ccccc32)cc1 | 20.6µM* | 0.2 | -75.2% | 12.6µM* | 6.31µM* | -31.3%
O=C(CNc1ccc(F)cc1)N/N=C/C1CC=CCC1 (configuration not stated) | ? | -19.5 | 0.5% | -7.2% | -1.1% | -0.9%
COc1ccc(CNC(=S)Nc2ccccc2-c2ccccc2)cc1 | -16.2% | nt | nt | 2µM* | 7.08µM* | -3.4%
Cc1cc(C(=O)N/N=C/c2cc(Br)ccc2OC(=O)c2ccccc2Cl)n[nH]1 | ? | -18.0 | -83.0% | 14.1µM* | ? | 2.8%
O=C(NCC(=O)N1CCCC(C(F)(F)F)C1)c1ccc2ccccc2c1 (configuration not stated) | 27.5% | -5.3 | 11.4% | nt | nt | -4.4%
Cc1ccc(NC2=C(Cl)C(=O)OC2OC(=O)c2ccco2)c(C)c1 (configuration not stated) | nt | -16.3 | -10.9% | nt | nt | nt
COc1ccc(CNC(=O)N2CCN(c3cccc(C)c3C)CC2)cc1OC | -11.1% | -8.9 | -22.0% | 3.2% | -5.9% | -6.7%
